Measurements taken from PubChem BioAssay (EPA / NIEHS).
Inconclusive results are not listed. Activity calls are given as the source filed them. The calls were made as follows: active = hit-call score of the fitted dose curve at least 0.9, where 1 is the maximum; inconclusive = response in the unintended direction; inactive = score below 0.9.

Assay: Tanguay_ZF_120hpf_OTIC_legacy: (Legacy) Oregon State University Tanguay Lab 120 Hour Post-fertilization zebrafish Assay for Otic Vesicle Malformation (AID 2283639)
Method in brief: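 Wild-type zebrafish larvae, whole-embryo exposure from early stage to 120 hpf at 28C. Binary brightfield scoring of otic vesicle morphology, fitted in the positive direction against the DMSO baseline.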

SMILES	outcome	AC50
CN1CCN(c2ccccc2/C=C2\SCCN(c3ccc(Cl)c(Cl)c3)C2=O)CC1	inactive	
Oc1cccc(O)c1	inactive	
Oc1cc2ccccc2c2ccccc12		10.8 µM (active)
CCCCCCCC(=O)O	inactive	
NC(=O)N1C(=O)C(C(=O)c2cc(Cl)cs2)c2cc(F)c(Cl)cc21 (stereo not given)	inactive	
COCC(C)O (stereo not given)	inactive	
CC1=C(/C=C/C(C)=C/C=C/C(C)=C/C(=O)O)C(C)(C)CCC1		0.211 µM (active)
O=C(O)Cc1cc(I)c(Oc2cc(I)c(O)c(I)c2)c(I)c1	inactive	
COc1ccc([N+](=O)[O-])cc1N	inactive	
OC1CCC(C2CCCCC2)CC1 (stereo not given)	inactive	
CC(C)(C)CC(C)(C)c1ccc(O)c(-n2nc3ccccc3n2)c1	inactive	
CC(C)(C)c1ccc(O)c(C(C)(C)C)c1	inactive	
c1ccc2c(c1)Cc1ccccc1-2	inactive	
COC(=O)CCCCC(=O)OC	inactive	
CCCCCCCCC(=O)O	inactive	
c1ccc2cc3c(ccc4ccccc43)cc2c1		40.6 µM (active)
O=c1c(-c2ccc(O)cc2)coc2cc(O)ccc12	inactive	
Nc1cccc2c(N)cccc12	inactive	
CCCOC(=O)c1ccc(O)cc1		40 µM (active)
CC[C@H](c1ccc(O)cc1)[C@@H](CC)c1ccc(O)cc1	inactive	
CCC(C)(C)C1CCC(O)CC1 (stereo not given)	inactive	
CCc1ccc(CCOc2ccc(CC3SC(=O)NC3=O)cc2)nc1 (stereo not given)	inactive	
O=[N+]([O-])c1ccc(O)cc1	inactive	
CCCCC(CC)COC(=O)CCCCC(=O)OCC(CC)CCCC (stereo not given)	inactive	
Cc1cc(CCN2CCN(c3nsc4ccccc34)CC2)cc2c1NC(=O)CC2(C)C		6.42 µM (active)
